According to the supplement of paper PMC6089552:
The whole screen tested about 3,200 compounds, of which about 300 (9.4%) showed activity. This excerpt belongs to a sample that is enriched for actives.

Tested on: A673/TR/shEF
Test: cell viability (LOESS-normalised, relative to median of negative controls) (log2 ratio); higher = more viable cells (less compound effect), active = hit call of the paper (over 3 MAD below the median)
Conditions: treatment time: 72 h
Method in brief: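 A673/TR/shEF Ewing sarcoma cells (1,500 per well, 384-well plates) were grown with or without doxycycline to induce EWS-FLI1 shRNA knockdown, starting 24 h before compounds. Library compounds at two or more concentrations, with DMSO controls, were added for three days. Cell viability was read by CellTiter-Glo luminescence on an Envision reader, then LOESS-corrected per plate, divided by the median of negative controls and log2-transformed. Hits were wells at least three median absolute deviations from the median of all screened wells.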

[1] = 0.25 µM, library screen: screen1, EWS-FLI1 expression: high (no doxycycline)
[2] = 0.25 µM, library screen: screen1, EWS-FLI1 expression: low (doxycycline-induced shRNA knockdown)
[3] = 2.5 µM, library screen: screen1, EWS-FLI1 expression: high (no doxycycline)
[4] = 2.5 µM, library screen: screen1, EWS-FLI1 expression: low (doxycycline-induced shRNA knockdown)
[5] = 0.25 µM, library screen: screen2, EWS-FLI1 expression: high (no doxycycline)
[6] = 0.25 µM, library screen: screen2, EWS-FLI1 expression: low (doxycycline-induced shRNA knockdown)
[7] = 2.5 µM, library screen: screen2, EWS-FLI1 expression: high (no doxycycline)
[8] = 2.5 µM, library screen: screen2, EWS-FLI1 expression: low (doxycycline-induced shRNA knockdown)
[9] = 0.103 µM, library screen: screen3, EWS-FLI1 expression: high (no doxycycline)
[10] = 0.103 µM, library screen: screen3, EWS-FLI1 expression: low (doxycycline-induced shRNA knockdown)
[11] = 0.308 µM, library screen: screen3, EWS-FLI1 expression: high (no doxycycline)
[12] = 0.308 µM, library screen: screen3, EWS-FLI1 expression: low (doxycycline-induced shRNA knockdown)
[13] = 0.926 µM, library screen: screen3, EWS-FLI1 expression: high (no doxycycline)
[14] = 0.926 µM, library screen: screen3, EWS-FLI1 expression: low (doxycycline-induced shRNA knockdown)
[15] = 2.8 µM, library screen: screen3, EWS-FLI1 expression: high (no doxycycline)
[16] = 2.8 µM, library screen: screen3, EWS-FLI1 expression: low (doxycycline-induced shRNA knockdown)
[17] = 8.3 µM, library screen: screen3, EWS-FLI1 expression: high (no doxycycline)
[18] = 8.3 µM, library screen: screen3, EWS-FLI1 expression: low (doxycycline-induced shRNA knockdown)
[19] = 25 µM, library screen: screen3, EWS-FLI1 expression: high (no doxycycline)
[20] = 25 µM, library screen: screen3, EWS-FLI1 expression: low (doxycycline-induced shRNA knockdown)
[21] = 0.025 µM, library screen: screen1, EWS-FLI1 expression: high (no doxycycline)
[22] = 0.025 µM, library screen: screen1, EWS-FLI1 expression: low (doxycycline-induced shRNA knockdown)
[23] = 25 µM, library screen: screen1, EWS-FLI1 expression: high (no doxycycline)
[24] = 25 µM, library screen: screen1, EWS-FLI1 expression: low (doxycycline-induced shRNA knockdown)

Measured: cell viability (log2)

CC1=C(C(=O)OCC2CCCO2)C(c2coc3ccccc3c2=O)C2=C(CCCC2=O)N1 (centres undefined)
inactive: [1] 0.0728 | [2] 0.022 | [3] 0.00147 | [4] 0.0061

COc1ccc2c(c1)OC1CC1(c1ccccc1OC)C2=O (centres undefined)
inactive: [1] 0.0685 | [2] 0.0535 | [3] 0.0294 | [4] 0.0412

COc1ccc(OC)c(CN2CCN(Cc3ccco3)CC2)c1
inactive: [1] 0.136 | [2] 0.00829 | [3] 0.0712 | [4] 0.0546

C=C1C[C@]23C[C@@]1(O)CC[C@H]2[C@@]12C=C[C@H](O)C(C)(C(=O)O1)[C@H]2[C@@H]3C(=O)O
inactive: [1] 0.0797 | [2] -0.049 | [3] 0.109 | [4] 0.00256

CC(C)C[C@H](NC(=O)[C@H](O)[C@H](N)Cc1ccccc1)C(=O)O
inactive: [5] 0.14 | [6] 0.0402 | [7] 0.0931 | [8] 0.0118

CC(C)C[C@H](NC(=O)[C@H](Cc1ccccc1)NC(=O)c1cnccn1)B(O)O
active: [9] -0.242 | [11] -2.56 | [12] -0.914 | [13] -3.95 | [14] -1.75 | [15] -4.24 | [16] -4.06 | [17] -4.26 | [18] -3.84 | [19] -4.26 | [20] -4.16
inactive: [10] -0.0845

CC(C)C[C@H](NC(=O)[C@@H](O)[C@H](N)Cc1ccccc1)C(=O)O
inactive: [5] 0.185 | [6] -0.00499 | [7] 0.106 | [8] 0.0581

O=C(Nc1ccccc1Cl)C1c2ccccc2Oc2ccccc21
inactive: [1] 0.0923 | [2] 0.0427 | [3] 0.118 | [4] 0.00942

COC1CCC2(C)C(CCC3C2CCC2(C)C(C(C)CCCC(C)C)CCC32)C1 (centres undefined)
inactive: [1] -0.00918 | [2] 0.0236 | [3] 0.0903 | [4] 0.091

CCCCCCCCCC(=O)NC(CN1CCOCC1)C(O)c1ccccc1 (centres undefined)
active: [5] -0.53 | [6] -0.533 | [7] -1.39 | [8] -2.57

CCN1CCCC(OC(=O)C(c2ccccc2)c2ccccc2)C1 (centres undefined)
inactive: [1] 0.0616 | [2] 0.0736 | [3] 0.223 | [4] -0.0423

CCCCOc1ccc(OCCCN2CCOCC2)cc1
inactive: [1] 0.172 | [2] 0.0279 | [3] 0.124 | [4] 0.0578

Cc1ccc(C(=O)NCCSc2ccccn2)cc1
inactive: [1] 0.109 | [2] 0.00816 | [3] 0.117 | [4] -0.0564

Cn1cnnc1SCC(=O)N1c2ccccc2C(C)(c2ccccc2)CC1(C)C (centres undefined)
inactive: [1] 0.078 | [2] 0.058 | [3] 0.127 | [4] 0.198

C[C@@H]1CC[C@H]2[C@](C)(CO)[C@@H](O)CC[C@]2(C)[C@@]12CC[C@@](CO)(CCO)O2
inactive: [1] 0.0457 | [2] -0.0603 | [3] 0.0942 | [4] 0.112

CC(C)(C)c1onc(OCP(=O)(O)O)c1CC(N)C(=O)O (centres undefined)
inactive: [5] -0.0656 | [6] 0.0767 | [7] 0.0137 | [8] 0.0837

N=C(N)c1ccc(N)cc1
inactive: [5] 0.132 | [6] 0.0859 | [7] 0.0987 | [8] 0.121

CCOC(=O)c1ccc(N)cc1
inactive: [1] 0.113 | [2] 0.151 | [3] 0.0778 | [4] 0.18

N=C1C=CC(=C(c2ccc(N)cc2)c2ccc(N)cc2)C=C1
active: [1] -0.412 | [2] -0.563 | [3] -3.76 | [4] -3.35

CC(C)c1c(O)c(-c2cc3c(c(C(C)C)c2O)CCC2C(C)(C)CCCC32C)cc2c1CCC1C(C)(C)CCCC21C (centres undefined)
inactive: [1] 0.108 | [2] 0.109 | [3] 0.0993 | [4] 0.112

COc1c(C)c2c(c(O)c1C/C=C(\C)CCC(=O)OCCN1CCOCC1)C(=O)OC2
inactive: [9] 0.051 | [10] 0.0315 | [11] 0.00041 | [12] 0.00916 | [13] -0.00635 | [14] 0.0426 | [15] 0.0529 | [16] 0.0135 | [17] -0.0785 | [18] 0.0651
active: [19] -0.48 | [20] -0.33

COC1=C(OC)C(=O)C(C/C=C(\C)CC/C=C(\C)CC/C=C(\C)CC/C=C(\C)CC/C=C(\C)CC/C=C(\C)CC/C=C(\C)CC/C=C(\C)CC/C=C(\C)CCC=C(C)C)=C(C)C1=O
inactive: [1] 0.0717 | [2] 0.153 | [3] 0.193 | [4] 0.233

COc1c(C)c2c(c(O)c1C/C=C(\C)CCC(=O)O)C(=O)OC2
active: 25 µM, library screen: screen2, EWS-FLI1 expression: high (no doxycycline) -0.533 | 25 µM, library screen: screen2, EWS-FLI1 expression: low (doxycycline-induced shRNA knockdown) -0.259 | [19] -0.488 | [20] -0.403
inactive: 0.025 µM, library screen: screen2, EWS-FLI1 expression: high (no doxycycline) 0.0161 | 0.025 µM, library screen: screen2, EWS-FLI1 expression: low (doxycycline-induced shRNA knockdown) 0.0434 | [9] 0.108 | [10] 0.173 | [1] 0.047 | [2] -0.0419 | [5] 0.0974 | [6] 0.108 | [11] 0.00407 | [12] 0.0569 | [13] 0.0822 | [14] 0.0245 | [3] 0.0367 | [4] 0.00349 | [7] 0.137 | [8] -0.00198 | [15] 0.147 | [16] 0.096 | [17] -0.0618 | [18] -0.0369

C(#CC12CC3CC(CC(C3)C1)C2)CN1CCOCC1
inactive: [1] 0.0887 | [2] 0.0273 | [3] 0.163 | [4] 0.0455

Brc1ccccc1CN1CCN(Cc2ccco2)CC1
inactive: [1] 0.15 | [2] 0.0476 | [3] 0.0744 | [4] 0.0303

Cn1c(=O)[nH]c(=O)c2[nH]cnc21
inactive: [1] 0.136 | [2] -0.0262 | [3] 0.111 | [4] 0.0112

C=C(C)C1COc2cc3oc(=O)ccc3cc2O1 (centres undefined)
inactive: [1] 0.0489 | [2] 0.0843 | [3] 0.0665 | [4] 0.127

COc1ccc2c(c1)OC[C@@H](Cc1ccc(OC)c(OC)c1)[C@H]2O
inactive: [1] 0.0776 | [2] -0.01 | [3] 0.0904 | [4] -0.0561

C[N+]1(C)C2CC[C@H]1CC(OC(=O)C(O)c1ccccc1)C2 (some centres undefined)
inactive: [1] 0.0981 | [2] 0.0981 | [3] 0.164 | [4] -0.0226

O=c1oc2cc3occc3cc2c2oc3cc4c(cc3c12)OCO4
inactive: [1] 0.103 | [2] -0.01 | [3] 0.0469 | [4] 0.0004

OC[C@@H](O)C(O)[C@H](O)CO
inactive: [1] 0.179 | [2] 0.0545 | [3] 0.145 | [4] 0.0215

O=C(O)c1cc(O)ccc1O
inactive: [1] 0.00691 | [2] 0.0897 | [3] 0.0219 | [4] 0.0883

O=C(O)c1cc(N(Cc2ccccc2O)Cc2cc(O)ccc2O)ccc1O
inactive: [21] 0.17 | [22] 0.0496 | [1] 0.173 | [2] 0.132 | [3] 0.0556 | [4] 0.0297 | [23] 0.0931 | [24] 0.144

O=C(O)c1cc(NCc2cc(O)ccc2O)ccc1O
inactive: [21] 0.268 | [22] -0.135 | [2] 0.0214 | [4] -0.0017 | [24] 0.0315
0.324: [1]
active: [3] -0.24 | [23] -0.388

Nc1ccccc1NC(=O)c1ccc(CNc2nccc(-c3cccnc3)n2)cc1
active: [15] -0.554 | [17] -1.39 | [18] -0.431 | [19] -3.23 | [20] -1.08
inactive: [9] 0.0488 | [10] 0.158 | [11] 0.0583 | [12] 0.0629 | [13] -0.0966 | [14] 0.141 | [16] 0.00492

Cc1ccc(NC(=O)c2ccc(CN3CCN(C)CC3)cc2)cc1Nc1nc(-c2cccnc2)cs1
active: [19] -0.709
inactive: [9] 0.122 | [10] 0.0762 | [11] 0.0521 | [12] 0.0956 | [13] 0.0749 | [14] 0.0933 | [15] 0.0638 | [16] 0.131 | [17] 0.061 | [18] 0.0802 | [20] 0.154

Cc1ccncc1Nc1ncccc1C(=O)Nc1ccc(C2(C#N)CCCC2)cc1
inactive: [9] 0.0267 | [10] 0.0194 | [11] 0.0111 | [12] -0.0325 | [13] -0.00588 | [14] -0.00768 | [15] -0.00204 | [16] -0.0249 | [17] 0.00934 | [18] -0.0211 | [19] -0.0197 | [20] 0.0222

O=C(NCO)c1cccnc1
0.28: [1]
inactive: [2] 0.147 | [3] 0.255 | [4] 0.103

Cc1cn(-c2cc(NC(=O)c3ccc(C)c(Nc4nccc(-c5cccnc5)n4)c3)cc(C(F)(F)F)c2)cn1
inactive: [9] 0.0821 | [10] 0.114 | [11] 0.0305 | [12] 0.0807 | [13] 0.00582 | [14] 0.101 | [15] -0.0305 | [16] 0.116 | [17] 0.0184 | [18] 0.0705 | [19] -0.057 | [20] 0.0892

Cc1ccc(NC(=O)c2ccc(CN3CCN(C)CC3)cc2)cc1Nc1nccc(-c2cccnc2)n1
inactive: [9] 0.102 | [10] 0.119 | [11] 0.178 | [12] 0.125 | [13] 0.121 | [14] 0.129 | [15] 0.135 | [16] 0.128 | [17] 0.122 | [18] 0.126 | [20] 0.146
active: [19] -0.195
